Results published in PubChem BioAssay AID372 (MTDP, 2006).
Out of some 100,000 compounds screened, about 770 (0.77%) were called active. The entries come from a sample that favours actives as a whole. Unmarked numbers belong to inactive results. Cut-off read from the data, not from the text of the source: active = inhibition above about 50%; inactive = the rest.

Molecular target: Gag-Pol polyprotein (Human immunodeficiency virus type 1 group M subtype B (isolate HXB2)) (UniProt P04585)
Assay: RNase H inhibition, HIV 1 Gag Pol polyprotein, FRET biochemical assay, screening (AID 372)
Details: HIV-1 RT RNase H, FRET RNA/DNA substrate fluorescence; at 10 µM; hits give high values

**Q.** How did the inhibition turn out when C=CCc1ccc(OCCCOc2c(Cl)cccc2Cl)c(OC)c1 was run?
**A.** 42%

**Q.** For O=C1NN(c2ccc(Cl)c(Cl)c2)C(=O)/C1=C/c1ccc(O)c(O)c1, which inhibition is on record?
**A.** 49%

**Q.** For Cc1ccc2c(c1)N(C(=O)c1ccccc1Br)C(C)(C)c1ssc(=S)c1-2, which inhibition is on record?
**A.** 33%

**Q.** CCOC(=O)c1cc(Br)c(Cl)cc1[N+](=O)[O-] was tested. Which inhibition did it give?
**A.** 10%

**Q.** Which inhibition does the source give for COc1cc(/C=C2\SC(=S)N(NC(=O)c3ccc(Br)cc3)C2=O)ccc1O here?
**A.** 23%

**Q.** How did the inhibition turn out when O=C(O)c1c(-c2ccccc2)oc2ccc(OCc3ccccc3)cc12 was run?
**A.** 0%

**Q.** Which inhibition does the source give for O=C1N=c2ccccc2=C1c1sc(=S)n(-c2ccc(Cl)cc2)c1O here?
**A.** 0%

**Q.** CCOC(=O)CNC(=O)c1cc(C(=O)OC)cc([N+](=O)[O-])c1 was tested. Which inhibition did it give?
**A.** 52% (active)

**Q.** With COc1ccc2c(c1)c(=O)oc1cc(OCC(=O)c3ccc(F)cc3)ccc12 as the molecule, how does the inhibition read?
**A.** 34%

**Q.** O=C1c2ccccc2C(=O)c2cc(NC(=O)c3coc4ccccc34)ccc21 was tested. Which inhibition did it give?
**A.** 63% (active)

**Q.** How did the inhibition turn out when O=C1OC(c2sc3ccccc3c2Cl)=N/C1=C/c1ccc(F)cc1 was run?
**A.** 1%

**Q.** For CC(=O)Oc1ccc(/C=C2/N=C(c3cccc([N+](=O)[O-])c3)OC2=O)cc1, which inhibition is on record?
**A.** 14%

**Q.** O=C1NC(=Nc2cccc(Cl)c2Cl)S/C1=C\c1ccc(O)c(O)c1 was tested. Which inhibition did it give?
**A.** 89% (active)

**Q.** COC(=O)C1=C(C)NC2=C(C(=O)CC(c3ccccc3)C2)C1c1cc(Br)c(O)c(OC)c1 (stereo unspecified) was tested. Which inhibition did it give?
**A.** 15%

**Q.** With CC(C)=NNC(=O)Sc1cc(O)c(Cl)cc1O as the molecule, how does the inhibition read?
**A.** 66% (active)

**Q.** For COc1ccc(-n2nc3cc(C)c(NC(=O)c4cc(Cl)ccc4Cl)cc3n2)cc1, which inhibition is on record?
**A.** 35%

**Q.** How did the inhibition turn out when O=C(Nc1ccc(NC(=O)c2cccs2)cc1)c1ccccc1 was run?
**A.** 5%

**Q.** With N#Cc1ccccc1COc1ccc(/C=C2/SC(=S)NC2=O)cc1Br as the molecule, how does the inhibition read?
**A.** 52% (active)

**Q.** With N#C/C(=C\c1ccc(O)c(O)c1)c1nc(-c2cccc([N+](=O)[O-])c2)cs1 as the molecule, how does the inhibition read?
**A.** 60% (active)

**Q.** For O=C1C2C3C=CC(C3)C2C(=O)N1CNc1ccccc1 (stereo unspecified), which inhibition is on record?
**A.** 6%

**Q.** Cc1cc(NC(=O)c2ccc(F)cc2)ccc1NC(=O)c1ccccc1 was tested. Which inhibition did it give?
**A.** 0%

**Q.** How did the inhibition turn out when N/C(=N/OC(=O)c1cccc([N+](=O)[O-])c1)c1nonc1N was run?
**A.** 14%

**Q.** O=C1N=c2ccc(Br)cc2=C1c1sc(=O)n(-c2ccc(O)cc2)c1O was tested. Which inhibition did it give?
**A.** 41%

**Q.** How did the inhibition turn out when CC1=C(C(=O)Nc2ccc(C)c(Cl)c2)C(c2cccc([N+](=O)[O-])c2)NC(=O)N1 (stereo unspecified) was run?
**A.** 6%

**Q.** For Cc1ccc(SCC(=O)N2CCCC2)cc1, which inhibition is on record?
**A.** 6%

**Q.** Which inhibition does the source give for O=C(Nc1nnc(SCc2ccccc2)s1)c1cccc2ccccc12 here?
**A.** 3%

**Q.** O=C(c1ccc(I)cc1)N1CCOCC1 was tested. Which inhibition did it give?
**A.** 0%

**Q.** Which inhibition does the source give for Ic1cccc(-c2nc(-c3ccncc3)no2)c1 here?
**A.** 59% (active)

**Q.** Which inhibition does the source give for C=CCN1C(=O)/C(=C\c2ccc(I)o2)C(=O)NC1=S here?
**A.** 27%

**Q.** With CS(=O)(=O)N(CC(=O)NCCSCc1ccc(Cl)cc1)c1ccc(Cl)cc1 as the molecule, how does the inhibition read?
**A.** 55% (active)

**Q.** Which inhibition does the source give for Cc1ccc2nc(-c3ccc(NC(=O)CCc4ccccc4)cc3)sc2c1 here?
**A.** 5%

**Q.** How did the inhibition turn out when O=C(C[n+]1cccc(NC(=O)c2ccccc2)c1)c1ccc2c(c1)Cc1ccccc1-2 was run?
**A.** 24%

**Q.** How did the inhibition turn out when COc1ccc(N(CC(=O)NCCSCc2ccc(Cl)cc2)S(C)(=O)=O)cc1Cl was run?
**A.** 38%

**Q.** How did the inhibition turn out when C#CCOc1ccc(C=C2C(=O)N(C)C(=S)N(C)C2=O)cc1Br was run?
**A.** 21%

**Q.** Cc1ccc(-c2csc(/C(C#N)=C/Nc3cccc(F)c3)n2)cc1 was tested. Which inhibition did it give?
**A.** 4%

**Q.** COc1cc(/C=N/n2cnnc2)ccc1OCCSc1ccc(C)cc1 was tested. Which inhibition did it give?
**A.** 15%

**Q.** How did the inhibition turn out when CCc1nnc(NC(=O)CCCOc2ccc(Cl)cc2C)s1 was run?
**A.** 12%

**Q.** O=C(Nc1ccc(Cl)c(Cl)c1)c1cccc2ccccc12 was tested. Which inhibition did it give?
**A.** 8%

**Q.** Cc1cccc(C)c1NC(=O)c1ccc(N(Cc2ccc(Cl)cc2)S(C)(=O)=O)cc1 was tested. Which inhibition did it give?
**A.** 15%

**Q.** Which inhibition does the source give for COc1ccc(S(=O)(=O)N(CC(=O)NCc2ccc(Cl)cc2)Cc2ccccc2)cc1 here?
**A.** 60% (active)

**Q.** COc1ccccc1CC(=O)Nc1cccc(F)c1 was tested. Which inhibition did it give?
**A.** 0%

**Q.** CCc1nnc(NC(=O)c2cnccn2)s1 was tested. Which inhibition did it give?
**A.** 9%

**Q.** How did the inhibition turn out when O=C(Nc1nnc(CSCc2ccc(Cl)cc2Cl)s1)Nc1ccc(Cl)cc1Cl was run?
**A.** 33%

**Q.** O=C1NC(=O)N(Cc2ccco2)C(=O)/C1=C\c1ccc(-c2ccc(Br)cc2)o1 was tested. Which inhibition did it give?
**A.** 53% (active)

**Q.** With COc1ccc(C2C(C#N)=C(N)OC3=C2C(=O)CC(c2ccccc2)C3)cc1C (stereo unspecified) as the molecule, how does the inhibition read?
**A.** 9%

**Q.** Cc1ccc(/C=C2/SC(=S)NC2=O)cc1[N+](=O)[O-] was tested. Which inhibition did it give?
**A.** 8%

**Q.** With O=C(NN1C(=O)/C(=C/c2ccc(O)cc2)SC1=S)c1ccccc1Br as the molecule, how does the inhibition read?
**A.** 5%

**Q.** How did the inhibition turn out when CCN1C(=O)/C(=C\c2cccc(O)c2)SC1=S was run?
**A.** 28%

**Q.** For CC1=C(C(=O)OC2CCCCCCC2)C(c2ccccc2)NC(=O)N1 (stereo unspecified), which inhibition is on record?
**A.** 57% (active)

**Q.** Which inhibition does the source give for O=C(NCCOc1cccc2ccccc12)Nc1cc(F)c(F)cc1Cl here?
**A.** 0%

**Q.** How did the inhibition turn out when C=CCOc1ccc(/C=C2/C(=O)NC(=O)N(c3ccccc3F)C2=O)cc1 was run?
**A.** 7%

**Q.** How did the inhibition turn out when O=C1CC(c2ccc(Cl)cc2)CC2=C1C(c1ccccc1F)Nc1ccccc1N2 (stereo unspecified) was run?
**A.** 0%

**Q.** CCOc1ccc(N2C(=O)/C(=C/c3ccc(OCc4cccc(C(=O)O)c4)cc3)C(=O)NC2=S)cc1 was tested. Which inhibition did it give?
**A.** 5%

**Q.** Which inhibition does the source give for O=C(Nc1ccc(Cl)cc1)c1ccccc1C(=O)c1ccc(Cl)cc1 here?
**A.** 18%

**Q.** How did the inhibition turn out when CCOC(=O)C1=C(C)N=c2s/c(=C\c3ccc(-c4ccc(OC)cc4[N+](=O)[O-])o3)c(=O)n2C1c1ccc(C)cc1 (stereo unspecified) was run?
**A.** 44%

**Q.** Which inhibition does the source give for Cc1ccc(NC(=O)CC2SC(=Nc3ccccc3)N(c3ccccc3)C2=O)cc1 (stereo unspecified) here?
**A.** 5%
